About 79,000 compounds went through this panel and 15% of them were active in at least one assay; those are over-represented in the sample as a whole. Values without a mark were called inactive. Active and inactive are the calls of the source. Rule as the data show it: active = growth inhibition above about 70%; inactive = the rest.
Key:
[1] = NCI Yeast Anticancer Drug Screen. Data for the rad50 strain (AID 155);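 also: 0% = growth of vehicle-only cultures of the same strain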; conditions: S. cerevisiae rad50 strain growth inhibition; at 50.0 µM; hits give high values
How it was run: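 Relative growth inhibition (compound vs vehicle) was measured in yeast with a defined repair-gene alteration.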

[2] = NCI Yeast Anticancer Drug Screen. Data for the mec2-1 strain (AID 157); conditions: S. cerevisiae mec2-1 strain, at 50.0 µM, hits give high values
How it was run: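 Strain: mec2-1 (DNA repair/cell cycle alteration). Compound exposure, then growth measured; inhibition expressed relative to vehicle.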

[3] = NCI Yeast Anticancer Drug Screen. Data for the sgs1 mgt1 strain (AID 161);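 also: 0% = growth of cultures given vehicle only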; conditions: S. cerevisiae sgs1 mgt1 strain, at 50.0 µM, hits give high values
How it was run: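 Genetically altered yeast, compound exposure, growth inhibition relative to vehicle.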

[4] = NCI Yeast Anticancer Drug Screen. Data for the cln2 rad14 strain (AID 165);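 also: 0% = growth equal to vehicle treated cultures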; conditions: S. cerevisiae cln2 rad14 strain, at 50.0 µM, hits give high values
How it was run: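 Compounds are applied to the cln2 rad14 yeast strain, and growth is then compared with that of vehicle-treated cultures to give inhibition.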

[5] = NCI Yeast Anticancer Drug Screen. Data for the bub3 strain (AID 167); conditions: S. cerevisiae bub3 mutant strain, at 50.0 µM, hits give high values
How it was run: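 Screening used yeast with an engineered genetic alteration affecting cell cycle control. Compound-exposed cultures were compared with vehicle cultures, and reduced growth was taken as inhibition.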

[6] = NCI Yeast Anticancer Drug Screen. Data for the mlh1 rad18 strain (AID 175); conditions: S. cerevisiae mlh1 rad18 strain growth inhibition; at 50.0 µM; hits give high values
How it was run: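 Read-out is yeast growth inhibition, calculated against vehicle-only controls. The compound was applied to a strain engineered with DNA damage repair alterations.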

SMILES	growth inhibition [1]	growth inhibition [2]	growth inhibition [3]	growth inhibition [4]	growth inhibition [5]	growth inhibition [6]
Cc1nc(C)c(C(=O)NN)cc1C(=O)NN	9.05%	-3.7%	-4.6%	7.45%	-0.7%	-14.7%
CCn1c2ccccc2n2c(=O)c3c(c(C#N)c12)CCCC3	4.6%	13.2%	-30.1%	-8.6%	-33.9%	-18.5%
COc1ccc(CCC(=O)O)c(C(CC(=O)O)C(=O)O)c1OS(=O)(=O)c1ccc(C)cc1 (stereo unspecified)	-21.2%	-30.3%	-40.5%	6.05%	-33.3%	-21.6%
CN(C)c1ccc(N=Nc2ccc(C(C)(C)C)cc2)cc1	-11.3%	3.3%	5.55%	-3.1%	-10.6%	-20.3%
C/C(=N/NC(N)=O)c1c(C)c(Cl)cc(Cl)c1OCCCC(C)C	-8.1%	-3.05%	0.45%	-6.1%	22.9%	-10.6%
C=CS(=O)(=O)c1ccc(Nc2cc(S(=O)(=O)O)c(N)c3c2C(=O)c2ccccc2C3=O)cc1	-20.2%	-30.9%	-4.1%	2.9%	-19.3%	-36.1%
CN(C)c1ccccc1N(C)C	5.5%	-15.4%	-14.9%	-8.2%	-1.35%	-13%
CC1=CC(C)(C)N=C2SC(=O)c3nc4ccccc4c(=O)n3N12	10.7%	2.35%	13.8%	-11.3%	15.1%	16.6%
CCOC(OCC)c1ccc(O)cc1	-4.4%	3.15%	20.3%	-19.2%	-2.2%	12.1%
CCCC(=O)C(N)Cc1ccccc1 (stereo unspecified)	-3.8%	-6.1%	-6%	12.3%	12.2%	-6.3%
Cc1cc(=O)oc2c(-c3ccccc3)nnc(Cl)c12	21.4%	15%	16.2%	13.9%	18.1%	40.5%
CC(C(=O)O)[C@H]1CC[C@H]2[C@@H]3CCC4=CC(=O)CC[C@]4(C)[C@H]3CC[C@]12C (stereo partly specified)	-3.5%	-5.7%	7.15%	-46.9%	2.5%	-10.2%
COc1ccc2c(c1)s/c(=N/N)n2CCCS(=O)(=O)O	5.5%	-1.75%	20.9%	23.1%	5.4%	12.2%
CC(=O)NCCSC(=O)CCCCCCCCC(=O)SCCNC(C)=O	11.8%	-0.25%	27.2%	22.1%	6.55%	6.5%
O=C1OC2(OC2c2ccccc2)c2ccccc21 (stereo unspecified)	0.25%	-8.95%	-37.2%	-15.2%	-29.8%	-22.1%
O=c1[nH]c(=O)n(C2CC(O)C(CO)O2)cc1C#Cc1ccc(C(F)(F)F)cc1 (stereo unspecified)	13.1%	-3.4%	5%	-2.45%	19.2%	-13.7%
C(=N/Nc1ccncc1)/c1ccc2ccccc2n1	-1.8%	-22.6%	-11.4%	-26.9%	-7.65%	4.05%
O=C(CC(=O)N1N=C(n2ccc3ccccc32)CC1c1ccccc1)Nc1cccc(Cl)c1 (stereo unspecified)	-35.5%	-15.3%	-11.8%	12.1%	-3.5%	-5.85%
CCCCNC(=O)OCc1cnc(C)n1Cc1ccccc1	2.8%	-0.3%	6%	4.95%	4.1%	10.2%
CCNC1=C(C(=O)OCC)C(=O)CO1	34%	15.9%	24.2%	9.95%	0.3%	-0.1%
Cc1ccc(-n2nc(C)cc2C)nn1	-3.55%	11.2%	-9.75%	-25.7%	26.6%	-13.8%

SMILES	growth inhibition [1]	growth inhibition [2]	growth inhibition [3]	growth inhibition [4]	growth inhibition [5]	growth inhibition [6]
CC1=C(C#N)C(=O)OC1(C)C1CCCC(=O)C1 (stereo unspecified)	-24.8%	-1.45%	-11.3%	-2.7%	1.95%	-3.75%
Cc1cc2c(SCc3ccccc3Cl)nc(N)nc2nc1C	15.7%	12.3%	5.65%	-35%	-12.6%	31.6%
COC(=O)C1(COC(C)=O)CC1	-6.8%	1.55%	6%	-15.6%	-2.75%	-3.2%
Cn1nc(-c2ccccc2)c(N=[N+]=[N-])cc1=O	-18.1%	14.6%	-41.3%	-11.9%	-10.9%	-34.6%
N#CSCC(Cl)=CCl (mixture of isomers)	2.95%	0.95%	-4.4%	12.5%	0.5%	-19.6%
Nc1cccc(C(F)(F)F)c1N	-13.6%	-15.4%	-6.7%	-24.4%	-13.6%	8.3%
N#CN=CN1CCN(c2ccccc2)CC1	4.8%	-11.2%	-0.15%	-22.6%	-5.4%	-11.9%
Cc1cc(C)c(NC(=O)C(C)(C)C)c(C)c1	-7.15%	-12.9%	-17.7%	-48.9%	10.2%	-2.2%
CCCCCCCCCCCCCCCc1cc(O)ccc1N=O	-3.8%	-16.5%	-8.3%	-3.45%	-1.05%	-11.7%
CN1C(=O)c2c(ccc3c2OCO3)C2C(O)Cc3cc4c(cc3C21)OCO4 (stereo unspecified)	6.85%	9.9%	21.8%	27.9%	7.15%	-51%
O=C1CCCC2=C1CC1=C(CCCC1=O)N2c1ccccc1	-28.5%	-20.9%	8.7%	-0.75%	12.6%	12.6%
c1ccc([P+](c2ccccc2)(c2ccccc2)C2c3ccccc3CCc3ccccc32)cc1	99.6% (active)	99.8% (active)	99.5% (active)	99.5% (active)	99.4% (active)	99.6% (active)
CC1=CC(c2ccccc2)(c2ccccc2)c2ccccc21	0.1%	3%	5%	-19.1%	1.7%	-17.4%
CC[C@@]1(O)C[C@H](OC2CC(N(C)C)C(OC3CC(O)C(OC4CC(O)C(O)C(C)O4)C(C)O3)C(C)O2)c2c(cc3c(c2O)C(=O)c2c(O)ccc(O)c2C3=O)[C@H]1C(=O)OC (stereo partly specified)	-25.1%	-14.8%	-35%	4.3%	1.95%	7.45%
COC1CCC2(C)C3CCC4C(=CCC5C(C)(C)C(O)CCC45C)CC3(C)CCC2C1(C)C (stereo unspecified)	-8.45%	-12.3%	-31.3%	-25.4%	1.2%	-12.7%
Cn1c(=O)c(C#N)c2n(C)c3ccccc3n2c1=O	64.8%	17.4%	13.8%	2.25%	-36.1%	-0.15%
O=[N+]([O-])c1ccccc1N=NNc1ccccc1[N+](=O)[O-]	9.65%	-4%	1.9%	-26.6%	3.1%	3%
COc1cccc(/C=N\N=C\c2cccc(OC)c2O)c1O	2.65%	2.7%	-11.4%	-7.05%	26.6%	33.9%
CCc1ccc(-n2c(C)nc3[nH]cc(C)c3c2=N)cc1	-13.6%	-3.35%	-11.9%	-12.3%	-2.65%	-10.4%
N#C/C(=C\c1ccccc1[N+](=O)[O-])C(=O)O	36.5%	0.45%	23.2%	16.9%	-19%	3.7%

Reference: PubChem BioAssay (NCI)
